One may read the AC50 as the concentration giving half of the maximal activity seen.

Assay [1] addresses human Opioid Receptor Mu (Opiate Mu), OPRM1 (gene 4988) (UniProt P35372). The assay can be described thus: NVS_GPCR_hOpiate_mu: NovaScreen (NVS) G Protein-Coupled Receptor Assay for human Opioid Receptor Mu (Opiate Mu) (AID 2283290).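 Note: hits lower bound tracer signal versus DMSO meaning displacement of the ligand.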 In short, it runs like this:
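CHO-derived receptor protein, cell-free; radioligand displacement, filtration + scintillation counting, read at 2.5 h. DMSO = negative control/baseline. Primary: 25 uM single conc, duplicate; secondary: concentration series.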

Assay [2] concerns the target guinea pig Serotonin, 5-Hydroxytryptamine Receptor 4 (5HT4), HTR4 (gene 100135548) (UniProt O70528). The assay can be described thus: NVS_GPCR_g5HT4: NovaScreen (NVS) G Protein-Coupled Receptor Assay for guinea pig Serotonin, 5-Hydroxytryptamine Receptor 4 (5HT4) (AID 2283294). The essentials: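 Compounds first screened in duplicate at 25 uM, actives followed up in concentration series. Binding measured as displacement of specific radioligand from guinea pig striatal membranes, 1 h, filter-based scintillation read-out versus DMSO baseline.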

In assay [3] the target is rat Serotonin, 5-Hydroxytryptamine Receptor (5HT), Non-Selective Binding, Htr1a (gene 24473) (UniProt P19327). The assay can be described thus: NVS_GPCR_r5HT_NonSelective: NovaScreen (NVS) G Protein-Coupled Receptor Assay for rat Serotonin, 5-Hydroxytryptamine Receptor (5HT), Non-Selective Binding (AID 2283295). The essentials:
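Rat cortex membrane preparation incubated 1 h with radioligand and test chemical; bound radioactivity counted after filtration. Screening began in duplicate at 25 uM with concentration-series follow-up; fitting relative to DMSO.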

The subject of assay [4] is rat Adrenergic, Alpha 1B Receptor (Adra1B), gene 24173. The assay can be described thus: NVS_GPCR_rAdra1B: NovaScreen (NVS) G Protein-Coupled Receptor Assay for rat Adrenergic, Alpha 1B Receptor (Adra1B) (AID 2283297). The essentials: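 Filter-binding radioligand competition on membranes from rat liver, read after 1 h by scintillation counting. Single-concentration duplicate screen at 25 uM, followed by concentration-response on actives, normalised to DMSO.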

Assay [5] addresses rat Adrenergic, Alpha 1A Receptor (Adra1A), Adra1a (gene 29412) (UniProt P43140). Briefly: NVS_GPCR_rAdra1A: NovaScreen (NVS) G Protein-Coupled Receptor Assay for rat Adrenergic, Alpha 1A Receptor (Adra1A) (AID 2283296). The essentials: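 Filter radiodetection after 1 h competitive binding on CEC-pretreated rat cortical membranes. Duplicate single-point screening at 25 uM; active chemicals retested across concentration series.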

Assay [6] deals with mouse Cholecystokinin, CCK2 Receptor (CCKB), Cckbr (gene 12426) (UniProt P56481). Briefly: NVS_GPCR_mCKKBCentral: NovaScreen (NVS) G Protein-Coupled Receptor Assay for mouse Cholecystokinin, CCK2 Receptor (CCKB) (AID 2283293). The essentials: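 Mouse forebrain membrane preparation incubated 2 h with chemical and radioligand; bound radioactivity counted after filtration. Single-concentration duplicate screen at 25 uM, then concentration series to 50 uM max for hits, DMSO as baseline.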
Sequence of mouse Cholecystokinin, CCK2 Receptor (CCKB), Cckbr (gene 12426) (P56481 whole entry, looked up): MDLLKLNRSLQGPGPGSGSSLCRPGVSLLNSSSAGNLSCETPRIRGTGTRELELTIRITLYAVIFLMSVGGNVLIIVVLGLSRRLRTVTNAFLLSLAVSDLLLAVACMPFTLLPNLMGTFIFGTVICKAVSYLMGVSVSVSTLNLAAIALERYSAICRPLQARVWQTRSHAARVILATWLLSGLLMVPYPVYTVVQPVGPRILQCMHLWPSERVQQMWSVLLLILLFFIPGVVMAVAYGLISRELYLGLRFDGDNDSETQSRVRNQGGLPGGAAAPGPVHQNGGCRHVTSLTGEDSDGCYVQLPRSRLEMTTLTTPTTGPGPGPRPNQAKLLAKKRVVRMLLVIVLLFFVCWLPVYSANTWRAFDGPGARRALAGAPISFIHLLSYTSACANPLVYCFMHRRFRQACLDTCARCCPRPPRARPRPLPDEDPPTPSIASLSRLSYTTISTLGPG

Assay [7] concerns the target rat Gamma-Aminobutyric Acid Type B Receptor (GABBR), Gabbr1 (gene 81657) (UniProt Q9Z0U4). Briefly: NVS_GPCR_rGABBR: NovaScreen (NVS) G Protein-Coupled Receptor Assay for rat Gamma-Aminobutyric Acid Type B Receptor (GABBR) (AID 2283301). In short, it runs like this:
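Rat cortical membrane preparation, competitive radioligand binding for 1 h with filtration and scintillation readout. Actives from duplicate single-point 25 uM screening proceeded to concentration series with 50 uM top concentration.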

For assay [8], the target named is rat Adrenergic Receptor, Alpha 2 (Adra2), Non-selective Binding, Adra2a (gene 25083) (UniProt P22909). The assay can be described thus: NVS_GPCR_rAdra2_NonSelective: NovaScreen (NVS) G Protein-Coupled Receptor Assay for rat Adrenergic Receptor, Alpha 2 (Adra2), Non-selective Binding (AID 2283299). The essentials:
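Filter-based scintillation counting of radioligand binding to rat cortical membrane receptors, measured 1.25 hours post-dosing; loss of signal versus DMSO indicates displacement. Initial single-concentration duplicate at 25 uM, then concentration series.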

Assay [9] addresses rat Adrenergic Receptor, Beta (Adrb), Non-selective Binding, Adrb1 (gene 24925) (UniProt P18090). Briefly: NVS_GPCR_rAdrb_NonSelective: NovaScreen (NVS) G Protein-Coupled Receptor Assay for rat Adrenergic Receptor, Beta (Adrb), Non-selective Binding (AID 2283298). The essentials:
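Rat cortical membranes incubated 1 h with beta-adrenergic radioligand and test chemical; bound ligand measured by filtration and scintillation counting. Screen at 25 uM duplicate, then concentration series with 50 uM maximum; loss of signal versus DMSO.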

The target in assay [10] is guinea pig Bradykinin Receptor B2 (BK2), BDKRB2 (gene 100135486) (UniProt O70526). Briefly: NVS_GPCR_gBK2: NovaScreen (NVS) G Protein-Coupled Receptor Assay for guinea pig Bradykinin Receptor B2 (BK2) (AID 2283292). In short, it runs like this: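 Guinea pig ileum membrane preparation incubated 1 h with radioligand and test chemical; bound counts measured after filtration. Primary duplicate screening at 25 uM, then singleton concentration series with a 50 uM top dose; DMSO as baseline.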
Sequence of guinea pig Bradykinin Receptor B2 (BK2), BDKRB2 (gene 100135486) (O70526 whole entry, looked up): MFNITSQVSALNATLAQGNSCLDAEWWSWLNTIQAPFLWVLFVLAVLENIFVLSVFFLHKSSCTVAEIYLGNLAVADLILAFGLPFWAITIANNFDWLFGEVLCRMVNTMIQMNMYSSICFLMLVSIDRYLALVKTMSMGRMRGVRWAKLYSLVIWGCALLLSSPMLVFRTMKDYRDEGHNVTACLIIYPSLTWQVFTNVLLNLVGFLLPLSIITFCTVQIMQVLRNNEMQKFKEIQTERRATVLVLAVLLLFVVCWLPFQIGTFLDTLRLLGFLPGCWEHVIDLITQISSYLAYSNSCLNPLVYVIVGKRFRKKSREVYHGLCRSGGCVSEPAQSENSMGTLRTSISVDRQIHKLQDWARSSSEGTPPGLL

Values joined by “and” are separate entries in the source; they are usually repeats but may differ in a detail not shown here. Equal values may be shown once. Inconclusive results are not listed. Some structures have more than one record in an assay (separate samples or runs), and their calls can disagree. Active and inactive are the calls of the source. Rule for the calls: active = hit-call score of the fitted dose curve at least 0.9, where 1 is the maximum; inconclusive = response in the unintended direction; inactive = score below 0.9.

Sequence of rat Adrenergic, Alpha 1A Receptor (Adra1A), Adra1a (gene 29412) (P43140 whole entry, looked up): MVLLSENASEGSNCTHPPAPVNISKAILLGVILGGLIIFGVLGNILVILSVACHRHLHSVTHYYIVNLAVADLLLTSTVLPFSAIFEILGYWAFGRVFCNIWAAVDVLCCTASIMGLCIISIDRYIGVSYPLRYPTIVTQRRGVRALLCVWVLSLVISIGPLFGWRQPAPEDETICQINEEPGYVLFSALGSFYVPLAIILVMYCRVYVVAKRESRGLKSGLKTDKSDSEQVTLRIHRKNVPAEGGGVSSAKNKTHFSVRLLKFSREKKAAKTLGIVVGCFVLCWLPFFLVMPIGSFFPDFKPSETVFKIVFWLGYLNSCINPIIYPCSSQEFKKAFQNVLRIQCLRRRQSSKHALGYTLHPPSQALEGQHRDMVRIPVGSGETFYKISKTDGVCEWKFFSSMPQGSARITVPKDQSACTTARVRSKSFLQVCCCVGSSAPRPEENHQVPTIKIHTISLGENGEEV
Sequence of rat Adrenergic Receptor, Alpha 2 (Adra2), Non-selective Binding, Adra2a (gene 25083) (P22909 whole entry, looked up): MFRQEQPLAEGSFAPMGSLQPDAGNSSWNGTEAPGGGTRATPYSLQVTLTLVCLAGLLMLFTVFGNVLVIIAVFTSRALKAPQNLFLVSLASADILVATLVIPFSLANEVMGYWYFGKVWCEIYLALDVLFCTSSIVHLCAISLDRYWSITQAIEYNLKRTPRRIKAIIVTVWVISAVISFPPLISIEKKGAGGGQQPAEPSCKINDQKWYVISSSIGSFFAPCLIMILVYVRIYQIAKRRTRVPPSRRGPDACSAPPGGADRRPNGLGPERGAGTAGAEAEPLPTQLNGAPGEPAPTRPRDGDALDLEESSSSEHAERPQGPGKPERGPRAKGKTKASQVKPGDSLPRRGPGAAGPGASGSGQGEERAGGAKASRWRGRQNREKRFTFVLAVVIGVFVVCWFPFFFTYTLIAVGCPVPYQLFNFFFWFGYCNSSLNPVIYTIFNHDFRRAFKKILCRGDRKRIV
Sequence of rat Adrenergic Receptor, Beta (Adrb), Non-selective Binding, Adrb1 (gene 24925) (P18090 whole entry, looked up): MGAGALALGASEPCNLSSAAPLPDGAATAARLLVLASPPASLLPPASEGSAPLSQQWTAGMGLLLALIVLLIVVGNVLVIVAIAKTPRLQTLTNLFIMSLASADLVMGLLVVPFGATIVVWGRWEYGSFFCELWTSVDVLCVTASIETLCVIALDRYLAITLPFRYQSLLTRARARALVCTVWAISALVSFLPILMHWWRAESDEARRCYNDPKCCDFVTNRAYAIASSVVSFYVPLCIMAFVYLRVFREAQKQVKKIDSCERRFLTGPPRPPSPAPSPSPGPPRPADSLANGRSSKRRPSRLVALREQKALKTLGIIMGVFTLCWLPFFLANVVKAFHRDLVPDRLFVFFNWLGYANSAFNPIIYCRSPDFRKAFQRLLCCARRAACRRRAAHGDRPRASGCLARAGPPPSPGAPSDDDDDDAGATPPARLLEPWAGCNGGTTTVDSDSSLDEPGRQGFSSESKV
Sequence of human Opioid Receptor Mu (Opiate Mu), OPRM1 (gene 4988) (P35372 whole entry, looked up): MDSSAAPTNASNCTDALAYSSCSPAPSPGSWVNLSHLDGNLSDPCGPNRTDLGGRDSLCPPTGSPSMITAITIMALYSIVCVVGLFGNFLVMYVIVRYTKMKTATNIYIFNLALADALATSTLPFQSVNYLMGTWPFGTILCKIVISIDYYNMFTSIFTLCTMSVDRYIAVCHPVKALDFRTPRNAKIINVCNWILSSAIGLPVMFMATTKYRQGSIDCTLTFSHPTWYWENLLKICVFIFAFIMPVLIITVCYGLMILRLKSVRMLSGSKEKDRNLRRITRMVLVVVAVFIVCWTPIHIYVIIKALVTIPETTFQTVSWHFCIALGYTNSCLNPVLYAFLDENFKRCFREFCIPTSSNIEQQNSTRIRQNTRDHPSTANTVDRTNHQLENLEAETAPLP
Sequence of rat Serotonin, 5-Hydroxytryptamine Receptor (5HT), Non-Selective Binding, Htr1a (gene 24473) (P19327 whole entry, looked up): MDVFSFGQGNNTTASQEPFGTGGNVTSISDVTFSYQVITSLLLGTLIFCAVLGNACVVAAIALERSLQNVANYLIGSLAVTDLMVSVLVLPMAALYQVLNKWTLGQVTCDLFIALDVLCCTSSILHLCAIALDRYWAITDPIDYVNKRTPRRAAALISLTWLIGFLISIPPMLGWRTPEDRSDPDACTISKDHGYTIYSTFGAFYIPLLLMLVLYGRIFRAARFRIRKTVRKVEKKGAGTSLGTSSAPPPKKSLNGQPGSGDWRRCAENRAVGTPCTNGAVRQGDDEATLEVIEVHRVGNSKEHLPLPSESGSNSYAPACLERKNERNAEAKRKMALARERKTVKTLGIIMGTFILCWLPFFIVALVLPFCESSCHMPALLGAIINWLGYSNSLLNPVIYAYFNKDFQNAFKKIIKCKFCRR
Sequence of guinea pig Serotonin, 5-Hydroxytryptamine Receptor 4 (5HT4), HTR4 (gene 100135548) (O70528 whole entry, looked up): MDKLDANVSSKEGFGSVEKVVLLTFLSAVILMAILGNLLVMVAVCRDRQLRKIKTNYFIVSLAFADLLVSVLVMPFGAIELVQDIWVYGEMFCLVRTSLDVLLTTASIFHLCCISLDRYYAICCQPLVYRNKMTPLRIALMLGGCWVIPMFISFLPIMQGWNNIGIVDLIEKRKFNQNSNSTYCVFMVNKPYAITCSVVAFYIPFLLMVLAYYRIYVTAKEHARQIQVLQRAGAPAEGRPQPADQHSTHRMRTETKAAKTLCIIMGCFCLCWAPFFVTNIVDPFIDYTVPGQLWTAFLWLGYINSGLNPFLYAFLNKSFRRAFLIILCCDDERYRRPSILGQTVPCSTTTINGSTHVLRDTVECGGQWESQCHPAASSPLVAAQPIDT
Sequence of rat Gamma-Aminobutyric Acid Type B Receptor (GABBR), Gabbr1 (gene 81657) (Q9Z0U4 whole entry, looked up): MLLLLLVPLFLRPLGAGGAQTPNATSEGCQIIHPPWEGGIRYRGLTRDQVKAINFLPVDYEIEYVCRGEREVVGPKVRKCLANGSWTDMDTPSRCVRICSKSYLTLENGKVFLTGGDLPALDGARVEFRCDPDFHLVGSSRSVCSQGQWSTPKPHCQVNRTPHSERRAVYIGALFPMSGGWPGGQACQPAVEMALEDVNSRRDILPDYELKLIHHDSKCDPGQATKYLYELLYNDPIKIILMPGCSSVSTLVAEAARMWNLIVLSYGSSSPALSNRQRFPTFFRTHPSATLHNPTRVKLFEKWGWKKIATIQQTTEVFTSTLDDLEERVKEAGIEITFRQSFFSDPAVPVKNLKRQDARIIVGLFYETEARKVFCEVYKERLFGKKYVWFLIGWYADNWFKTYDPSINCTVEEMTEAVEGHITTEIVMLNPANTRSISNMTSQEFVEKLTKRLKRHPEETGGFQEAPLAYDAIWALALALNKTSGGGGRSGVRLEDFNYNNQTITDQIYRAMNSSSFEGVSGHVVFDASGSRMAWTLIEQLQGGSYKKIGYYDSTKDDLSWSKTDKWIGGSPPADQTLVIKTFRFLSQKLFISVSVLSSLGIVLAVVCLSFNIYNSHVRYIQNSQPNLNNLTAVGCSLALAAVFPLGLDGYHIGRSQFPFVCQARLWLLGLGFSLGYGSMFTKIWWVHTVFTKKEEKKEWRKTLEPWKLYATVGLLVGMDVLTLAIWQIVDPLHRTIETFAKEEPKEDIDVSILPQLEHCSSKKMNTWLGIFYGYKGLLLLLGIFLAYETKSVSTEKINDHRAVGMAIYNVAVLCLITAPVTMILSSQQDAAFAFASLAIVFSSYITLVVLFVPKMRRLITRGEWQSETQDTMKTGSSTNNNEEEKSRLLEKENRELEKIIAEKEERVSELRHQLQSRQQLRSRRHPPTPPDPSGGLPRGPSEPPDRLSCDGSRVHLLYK

As to `CN(C)CCCN1c2ccccc2Sc2ccc(Cl)cc21`, the AC50 is 10.3 µM (active) in assay [1], 15.3 µM (active) in [2], 0.331 µM (active) in [3] and 0.0108 µM (active) in assay [4].
For the molecule `S=c1[nH]c2ccccc2s1`, the result in assay [1] was inactive.
With `Cn1cnc2c1c(=O)[nH]c(=O)n2C`, the result in [4] was inactive.
As for `CC(C)NCC(O)c1ccc(O)c(O)c1` (configuration not stated), the result in [4] was inactive.
Take `Cc1occc(=O)c1O`: in assay [1], the call was inactive.
As for `Cc1ccc(C(C)(C)C)c(O)c1`, in [5], the call was inactive.
For the molecule `CCCCc1nc2cccnc2n1Cc1ccc(-c2ccccc2-c2nnn[nH]2)cc1`, in assay [6], the AC50 was 15.4 µM (active). Further, in assay [3], the result was inactive.
As for `CC(C)COC(=O)CCCCC(=O)OCC(C)C`, in [2], the call was inactive.
Turning to `CC(=O)O[C@]1(C(C)=O)CC[C@H]2[C@@H]3C=C(Cl)C4=CC(=O)[C@@H]5C[C@@H]5[C@]4(C)[C@H]3CC[C@@]21C`, in assay [1], the AC50 is 474 nM (active) and 612 nM (active); the molecule was called inactive.
Consider `CCC(C)N(C)C(=O)c1cc2ccccc2c(-c2ccccc2Cl)n1` (configuration not stated), for which, in assay [6], the AC50 was 2.61 µM (active).
As for `NCCOCCOCCN`, the call in assay [7] was inactive.
`CN(C)C(=O)NC1(c2ccccc2)CCN(CC[C@@]2(c3ccc(F)c(F)c3)CN(C(=O)c3ccccc3)CCO2)CC1`: the AC50 in assay [1] was 14.9 µM (active); in assay [3] it was 5.72 µM (active); in assay [5] it was 8.08 µM (active).
Consider `Oc1ccc(O)cc1`, for which the AC50 in [1] is 15.3 µM (active).
For the molecule `COC(=O)[C@H]1[C@H]2C[C@@H]3c4[nH]c5cc(OC)ccc5c4CCN3C[C@H]2C[C@@H](OC(=O)c2cc(OC)c(OC)c(OC)c2)[C@@H]1OC`, the AC50 was 7.12 µM (active) in [1], 5.67 µM (active) in assay [2] and 21.1 µM (active) in assay [4].
As to `CCc1nc(N)nc(N)c1-c1ccc(Cl)cc1`, the AC50 was 4.48 µM (active) in assay [2]; 11.6 µM (active) in [3]; 2.37 µM (active) in [5]; 4.4 µM (active) in assay [4]; 6.56 µM (active) in [8].
On to `CC(C)c1cccc(C(C)C)c1`, for which the outcome in [2] was inactive.
Regarding `CC(=O)CC(c1ccccc1)c1c(O)c2ccccc2oc1=O` (configuration not stated), the molecule was called inactive in assay [2].
For the molecule `O=C(N[C@@H](c1ccccc1)[C@@H]1CCCCN1)c1cccc(C(F)(F)F)c1Cl`, the AC50 in [1] is 10.8 µM (active); in assay [3], 2.1 µM (active); in assay [5], 16.7 µM (active); in assay [8], 39.2 µM (active).
Regarding `CSc1ccc(Oc2ccc(S(N)(=O)=O)cc2CN(C)C)cc1C`, the AC50 in assay [1] is 8.3 µM (active); in assay [2] it was 0.621 µM (active); in assay [3] it was 13.5 µM (active); in assay [5], 6.58 µM (active); in [4], 0.875 µM (active); in assay [9], 25 µM (active). In addition, in assay [8], the AC50 is 10.6 µM (active).
Turning to `CN(C)CCCN(C)CCCN(C)C`, the outcome in [2] and in assay [4] was inactive.
With `Oc1ccccc1O`, the molecule was classed as inactive in [1].
Consider `O=C(O)c1[nH]n(-c2ccc(S(=O)(=O)O)cc2)c(=O)c1N=Nc1ccc(S(=O)(=O)O)cc1`, for which, in assay [2], the AC50 was 15.9 µM (active).
For `Cc1cn([C@H]2C=C[C@@H](CO)O2)c(=O)[nH]c1=O`, the result in assay [10] was inactive.
For the molecule `Nc1nc(=S)c2[nH]cnc2[nH]1`, the molecule was classed as inactive in assay [1].
As to `CCCCC(CC)COP(=O)(OCC(CC)CCCC)OCC(CC)CCCC` (configuration not stated), the outcome in assay [1] was inactive.
Take `CCCCCCCCCCCCCCOS(=O)(=O)O`: the AC50 in [1] was 8.03 µM (active); in assay [4], 20.9 µM (active).
With `CN(C)C(=O)NC1(c2ccccc2)CCN(CCC[C@]2(c3ccc(Cl)c(Cl)c3)CCCN(C(=O)c3ccccc3)C2)CC1`, the AC50 in assay [1] was 3.14 µM (active). The molecule was called inactive in assay [3] and in assay [5].
With `C/C=C/c1ccc(OC)cc1`, the AC50 in [9] was 0.28 µM (active).
`CCCCCCCCCC[N+](C)(C)[O-]`: in [9], the outcome was inactive.
Turning to `Cc1cc(SC2=C(O)C[C@@](CCc3ccc(N)cc3)(C(C)C)OC2=O)c(C(C)(C)C)cc1CO`, the molecule was called inactive in assay [3], in assay [5] and in assay [7].
For the molecule `COc1ccc(OC(F)(F)F)cc1CN[C@H]1CCCN[C@H]1c1ccccc1`, the AC50 in [1] was 7.3 µM (active); in assay [2] it was 12.2 µM (active); in assay [3], 12.1 µM (active); in assay [5] it was 25 µM (active); in [4], 14.8 µM (active); in [8] it was 13.1 µM (active).
As to `O=Cc1ccccc1C=O`, in assay [4], the call was inactive.
In the case of `NC(=Nc1ccccc1)Nc1ccccc1`, the AC50 in assay [5] is 8.43 µM (active). The call in assay [8] was inactive.
Turning to `CCN(CC)CCOc1ccc(C(=C(Cl)c2ccccc2)c2ccccc2)cc1`, the molecule was classed as inactive in [10]. For the same molecule, the AC50 in [2] is 11.4 µM (active); in assay [3], 21 µM (active); in [5], 21 µM (active); in assay [4], 21 µM (active).

The record behind these values is PubChem BioAssay (EPA / NIEHS).
